The record followed here is PubChem BioAssay (NCATS).

Structures are written as SMILES. Results filed as inconclusive are left out. Calls of active or inactive are those of the source. The call rests on the fitted dose curve; in most records, active means well fitted inhibition curve with a large enough effect; inconclusive means small, poorly fitted or top-dose-only effect; inactive means flat fitted curve, though single readings scatter.
On the % scale 0 is the no-effect control and ±100 the full control effect.

This assay is described as follows: P-glycoprotein substrates identified in KB-8-5-11 adenocarcinoma cell line, qHTS therapeutic library screen (AID 1346987). Further: nearly all actives have a fitted effect of over 65% in size. Conditions: KB-8-5-11 (P-gp overexpressing) viability, CellTiter-Glo, 72 h; series mostly up to 44.5 µM; activity change, negative = cytotoxicity: at the top concentration. The method, boiled down:
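KB-8-5-11: colchicine-selected sub-line of KB-3-1 over-expressing P-gp; assay medium lacked colchicine. 72 h drug exposure at 37 degree C, CellTiter-Glo.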
As for `CC1CCC2C(C)(C)[C@@H](O)CC[C@]2(C)C12Cc1c(O)cc3c(c1O2)CN(C(CCC(=O)O)C(=O)O)C3=O` (some centres not stated), the “outcome” value was “inactive [at 17.3 µM]”.

On to `CC(C(O)/C=C/C(C)(C)O)C1CCC2(C)C3C(=O)C=C4C(CCC(O)C4(C)C)C3(C)CCC12C` (configuration not stated), for which the “activity change, negative = cytotoxicity” value is 6.65% [at 17.3 µM] (inactive).

In the case of `CCOC(=O)C(CCc1ccccc1)NC(C)C(=O)N1C(=O)N(C)CC1C(=O)O` (configuration not stated), the compound was called inactive.

On to `C[C@@H]1CC[C@]2(C(=O)O[C@@H]3O[C@H](CO)[C@@H](O)[C@H](O)[C@H]3O)CC[C@]3(C)C(=CCC4[C@@]5(C)C[C@@H](O)[C@H](O)[C@@](C)(C(=O)O[C@H]6[C@H](O)C[C@@]7(C)C(CC[C@]8(C)C7CC=C7[C@H]9[C@](C(=O)O[C@@H]%10O[C@H](CO)[C@@H](O)[C@H](O)[C@H]%10O)(CC[C@@H](C)[C@@]9(C)O)CC[C@]78C)[C@@]6(CO)C(=O)O)C5CC[C@]43C)[C@@H]2[C@]1(C)O` (some centres not stated), for which the activity change, negative = cytotoxicity is 1.31% [at 9.29 µM] (inactive).

Take `CC1(C)C2CC(OC3OC(COC4OCC(O)(CO)C4O)C(O)C(O)C3O)C1(C)CC2O` (configuration not stated): the “activity change, negative = cytotoxicity” value was -0.229% [at 17.3 µM] (inactive).

In the case of `Nc1nc2c(ncn2[C@@H]2O[C@@H]3COP(=O)(O)O[C@H]3[C@H]2O)c(=O)[nH]1`, the compound was classed as inactive.

Take `CC(=O)O[C@@H]1[C@@H](CO)O[C@@](CO)(O[C@H]2O[C@H](COC(=O)/C=C/c3ccccc3)[C@@H](O)[C@H](O)[C@H]2O)[C@H]1O`: the “outcome” value is “inactive [at 17.3 µM]”.

On to `CC(=O)N[C@H]1[C@H](O[C@H]2CC[C@@]3(C)C(CC[C@]4(C)C3CC=C3[C@@H]5CC(C)(C)CC[C@]5(C(=O)OC5OCC(O)C(O)C5O)CC[C@]34C)C2(C)C)O[C@H](COC2OC(C)C(O)C(OC3OC(C)C(O)C(O)C3O)C2O)[C@@H](O)[C@@H]1O` (some centres not stated), for which the activity change, negative = cytotoxicity is 4.96% [at 9.29 µM] (inactive).

On to `CC(C)CC1NC(=O)C(C)NC(=O)C(CC(C)C)OC(=O)CCCNC1=O` (configuration not stated), for which the compound was called inactive.

With `Cc1ccc(-c2ccc3c(ccc4sc5c(c43)NC[C@@H](C)NC5=O)n2)cn1`, the compound was called inactive.

With `CC1CC[C@]2(C(=O)O)CC[C@]3(C(=O)O)C(=CCC4[C@@]5(C)CC[C@H](OC6OC(C)C(O)C(OC7OC(CO)C(O)C(O)C7O)C6O)C(C)(C)C5CC[C@]43C)C2C1C` (some centres not stated), the “outcome” value is “inactive [at 17.3 µM]”.

With `Nc1ncnc2c1ncn2CCNCCCCCO`, the compound was called inactive.
